PubChem BioAssay AID488913 (National Center for Advancing Translational Sciences (NCATS), 2010)
Several values for one entry are separate records, joined by “and”; a condition that tells them apart may be missing. Identical values can stand only once. Inconclusive results are not listed. Activity calls are given as the source filed them. Calls follow the shape of the dose curve; as a rule, active = well fitted inhibition curve with a large enough effect; inconclusive = small, poorly fitted or top-dose-only effect, or effect the other way; inactive = no such curve, though single readings can be large or run the other way.

assay: Confirmation Concentration-Response Assay for lipid storage modulators: for probe SAR; conditions: Drosophila S3 cells, BODIPY lipid droplet fluorescence, 18-24 h; series mostly up to 46.1 µM
Source text: NIH Molecular Libraries Probe Production Centers Network [MLPCN] NIH Chemical Genomics Center [NCGC] MLPCN Grant: 1 R03 MH085686-01 Assay Submitter (PI): Beller, Mathias; Max-Planck-Institut fur Biophysikalische Chemie NCGC Assay Overview: Storing lipids as a reservoir for energy or the anabolism of elementary metabolites is a common feature of probably all cells and is conserved from bacteria to humans. The universal cellular lipid storage organelle is the so-called lipid storage droplet (LD). Although ubiquitous, LDs share a simple structure composed of a hydrophobic core that harbors the storage lipids, which is shielded by a droplet-specific phospholipid monolayer to which proteins are attached. The current model of LD biogenesis involves an incorporation of the lipid core into the membrane leaflets of the endoplasmic reticulum (ER) followed by a subsequent budding-like maturation of a LD, which ultimately pinches off. Once released, LD volume can increase by localized lipogenesis or fusion of existing droplets. Storage lipids are re-mobilized enzymatically by lipase activity. Lipase regulation in the adipocyte is heavily studied and involves multiple components including catecholamine signaling, the LD-associated proteins Perilipin and comparative gene identification-58 (CGI-58) and at least two lipases named hormone sensitive lipase (HSL) and adipocyte triglyceride lipase (ATGL). LD regulation outside of the adipocyte is poorly understood and only few components are known. However, there is an urgent need to learn more about ectopic fat depots as mislocalized storage of lipids, for example in the liver or muscle, is an eminent health problem associated with insulin resistance or the metabolic syndrome. We developed a laser-scanning cytometer assay to enable 1,536-well screening and combined the results of the small molecules screen with an RNAi database based on lipid storage.
We dispensed 4 uL of cells at 1.25 x 10^6 cells/mL into LoBase Aurora COC 1,536-well plates (black walled, clear bottom) with a bottle-valve solenoid-based dispenser (Aurora) to obtain 5,000 cells/well. Triacsin C (Sigma-Aldrich T-4540), an inhibitor of long-chain fatty acyl CoA synthetase that blocks synthesis of triglycerides, was used as a positive control for lipid under-storage. A total of 23 nL of compound solution of different concentrations were transferred to the assay plates using a Kalypsys pin tool equipped with a 1,536-pin array containing 10-nL slotted pins (FP1S10, 0.457-mm diameter, 50.8 mm long; V&P Scientific). One microliter of oleic acid (400 uM) was added, and the plate was lidded with stainless steel rubber gasket lined lids containing pinholes. After 18-24 h incubation at 24 degree Celsius and 95% humidity, 4 uL of the dyes BODIPY 493/503 (Molecular Probes) and the Cell Tracker Red CMTPX dye (Molecular Probes) were added to the wells to stain lipid droplets and enumerate cell number, respectively. Fluorescence was detected by excitation of the fluorophores with a 488-nm laser on an Acumen Explorer (TTP Lab Tech). The total intensity in channel 1 (500-530 nm) reflected lipid droplet accumulation. Cells were detected using channel 3 (575- 640 nm) with 5-um width and 100-um depth filters. The ratio of the total intensity in PMT channel 1 over total intensity of channel 3 was also calculated. Percent activity was computed relative to an internal control (100% inhibited lipid droplet deposition due to the presence of 20 uM Triacsin C), which was added to 32 wells/plate.

Row | SMILES | Potency
1 | CCOc1ccc(CCNC(=O)c2cc3sccc3n2Cc2ccccc2)cc1OCC | 35.3 nM (active)
2 | COc1ccc(-c2csc(NC(=O)CSc3nnc(NC4CC4)s3)n2)cc1OC | inactive
3 | CCOc1ccc(CCNC(C)=O)cc1OCC | inactive
4 | O=C(NC1CCCc2c1cnn2-c1ccc(F)cc1F)c1ccccc1 (stereo not given) | 56 nM (active)
5 | COc1ccc(CCNC(=O)c2cc3sccc3n2Cc2ccccc2)cc1OC | 315 nM (active)
6 | CCOc1ccc(CCNC(=O)c2cc3sc(Cl)cc3n2CC)cc1OCC | 2230 nM (active)
7 | COc1ccc(-c2csc(NC(=O)Cc3cccs3)n2)cc1 | 25000 nM (active)
8 | O=C(NCCc1ccc(O)c(O)c1)c1cc2sccc2n1Cc1ccccc1 | inactive
9 | Cc1cccc(Nc2nnc(SCC(=O)Nc3nc(-c4ccc(F)cc4)cs3)s2)c1 | 628 nM (active)
10 | COc1ccc(CCNC(=O)c2cc3sccc3n2Cc2ccc(Cl)cc2)cc1OC | 194 nM (active)
11 | CC1(C)CCC(c2ccc(Cl)cc2)=C(CN2CCN(c3ccc(C(=O)NS(=O)(=O)c4ccc(N[C@H](CCN5CCOCC5)CSc5ccccc5)c(S(=O)(=O)C(F)(F)F)c4)cc3)CC2)C1 | 996 nM (active)
12 | CCOc1ccc(CCNC(=O)c2cc3sccc3n2CC)cc1OCC | 158 nM (active)
13 | Cc1cc(SCc2sc(-c3ccc(C(F)(F)F)cc3)nc2C)ccc1OCC(=O)O | inactive
14 | CCOC(=O)C1CCN(C(=O)C(C)(C)NC(=O)Nc2ccccc2Cl)CC1 | 628 nM (active)
15 | CCOC(=O)C1CCCN(C(=O)C2(NC(=O)Nc3ccc(F)cc3F)CCCCC2)C1 (stereo not given) | inactive
16 | CC(C)(C)OC(=O)N1CCCCC1C(=O)NC1CCCc2c1cnn2-c1ccc(F)cc1F (stereo not given) | inactive
17 | O=C(NC1CCCc2c1cnn2-c1ccc(F)cc1F)c1ccc[n+]([O-])c1 (stereo not given) | inactive
18 | CCOc1ccc(CCNC(=O)c2cc3sccc3n2Cc2ccc(OC(F)F)cc2)cc1OCC | 6.3 nM (active)
19 | CN(C)CC(=O)NC1CCCc2c1cnn2-c1ccc(F)cc1F (stereo not given) | inactive
20 | O=C(NC1CCCc2c1cnn2-c1ccc(F)cc1F)C1CCCCC1 (stereo not given) | 4990 nM (active)

Row | SMILES | Potency
21 | CCOc1ccc(CCNC(=O)c2cc3sccc3n2C(C)C)cc1OCC | 99.6 nM (active)
22 | O=C(NC1CCCc2c1cnn2-c1ccc(F)cc1F)c1cccc(F)c1F (stereo not given) | 315 nM (active)
23 | O=C(Cc1cccs1)Nc1nc(-c2ccc3c(c2)CCC3)cs1 | inactive
24 | O=C(NC1CCCc2c1cnn2-c1ccc(F)cc1F)c1cccc(=O)[nH]1 (stereo not given) | 7910 nM (active)
25 | O=C(NC1CCCc2c1cnn2-c1ccc(F)cc1F)c1ccccn1 (stereo not given) | 8.7 nM (active) and 7.9 nM (active)
26 | CCOC(=O)C1CCN(C(=O)C2(NC(=O)NCc3ccccc3)CCCCC2)CC1 | 4450 nM (active)
27 | CCOC(=O)C1CCN(C(=O)C2(NC(=O)Nc3ccc(F)cc3F)CCCCC2)CC1 | 888 nM (active)
28 | CCn1c(C(=O)NCCc2ccc(OC)c(OC)c2)cc2sc(Cl)cc21 | 9710 nM (active)
29 | O=C(NCCc1ccc2c(c1)OCO2)c1cc2sccc2n1Cc1ccccc1 | inactive
30 | CCOc1ccc(CCNC(=O)c2cc3sccc3n2Cc2cccc(C)c2)cc1OCC | 4 nM (active)
31 | O=C(CSc1nnc(NCc2ccccc2)s1)Nc1nc(-c2cccc(Br)c2)cs1 | 1250 nM (active)
32 | CCOc1ccc(CCNC(=O)c2cc3sccc3[nH]2)cc1OCC | 7910 nM (active)
33 | O=C(NC1CCCc2c1cnn2-c1ccc(F)cc1F)c1ccn[nH]1 (stereo not given) | 2810 nM (active)
34 | Cc1ccc(-c2cnc(SCC(=O)Nc3nccs3)n2Cc2ccco2)cc1 | inactive
35 | CCOC(=O)C1CCN(C(=O)C2(NC(=O)Nc3ccccc3Cl)CCCCC2)CC1 | 1440 nM (active)
36 | O=C(N[C@H]1CCCc2c1cnn2-c1ccc(F)cc1F)c1ccccn1 | 7910 nM (active)
37 | CCOC(=O)C1CCN(C(=O)C2(NC(=O)Nc3ccccc3Cl)CCC2)CC1 | 2810 nM (active)
38 | COc1ccc(-c2csc(NC(=O)CSc3nnc(Nc4ccccc4)s3)n2)cc1 | 628 nM (active)
39 | O=C(NC1CCCc2c1cnn2-c1ccccc1F)c1ccc2ncccc2c1 (stereo not given) | 2230 nM (active)
40 | COc1ccc(NC(=S)N2CCN(c3cccc(Cl)c3)CC2)c(OC)c1 | inactive
